Screening results (PubChem BioAssay)
Shown are actives, neighbours in structure and some others; about 4.7% of the full set was active somewhere.
TRHR PAM – qHTS for Small Molecule Agonists and Allosteric Enhancers of Human TRH Receptor: Primary Screen for Enhancers. 0.66% of 360,000 active. enhancement, % at 2 µM. TRHR cells, fluo-8 calcium fluorescence, EC20 TRH enhancement; in the data active = enhancement above about 30%; note: 0% is about no effect
Target sequence (P34981 whole entry, looked up): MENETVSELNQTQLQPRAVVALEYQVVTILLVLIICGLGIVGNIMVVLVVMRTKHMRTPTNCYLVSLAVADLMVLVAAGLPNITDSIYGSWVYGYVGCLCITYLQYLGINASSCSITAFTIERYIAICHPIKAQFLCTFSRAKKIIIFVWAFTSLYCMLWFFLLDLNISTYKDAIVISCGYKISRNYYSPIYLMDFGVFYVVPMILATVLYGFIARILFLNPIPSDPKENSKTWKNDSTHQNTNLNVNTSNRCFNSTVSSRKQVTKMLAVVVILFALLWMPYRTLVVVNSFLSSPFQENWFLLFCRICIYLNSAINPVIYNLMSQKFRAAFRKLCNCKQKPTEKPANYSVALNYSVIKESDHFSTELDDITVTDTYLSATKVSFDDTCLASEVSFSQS
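Enhancer read-out: after compound pinning and an initial kinetic agonist-mode read, an EC20 of TRH (10 nM final) was injected and fluo-8 calcium signal (Ex 480/Em 530) followed at 1 s/cycle for 100 cycles in TRHR-expressing cells.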
D1 antagonist – Antagonist of Human D 1 Dopamine Receptor: qHTS; D(1A) dopamine receptor (Homo sapiens), P21728; HEK293 TREx D1 cells, calcium flux, dopamine EC80; hits give low values; activity change, negative = inhibition, % at 10 µM; 3.2% of 360,000 active; AID 504652, 2011; in the data active = activity change below about -30%; note: % is set by controls: 0 for no effect and ±100 for the full control effect
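Cells carrying a force-coupled, tetracycline-inducible human D1 receptor report calcium flux. Each well gets a 10 s baseline, compound with 180 s monitoring, then an EC80 dopamine stimulus with a second 180 s kinetic read.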
TRHR agonist – qHTS for Small Molecule Agonists and Allosteric Enhancers of Human TRH Receptor: Primary Screen for Agonists. Thyrotropin-releasing hormone receptor (Homo sapiens), P34981. TRHR cells, calcium flux fluo-8, FDSS agonist mode. activation, % at 2 µM. 0.18% of 360,000 active. AID 493084, 2011; note: 0% is about no effect
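Read-out: compound-evoked intracellular calcium rise in TRHR cells, fluo-8 dye, kinetic FDSS fluorescence at 1 s/cycle following a 10-cycle baseline. Cells cultured overnight before dye loading (30 min–1.5 h, RT).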
D1 potentiator – Potentiators of Human D1 Dopamine Receptor: qHTS; D(1A) dopamine receptor (Homo sapiens), P21728; HEK293 TREx D1 cells, calcium flux, dopamine EC20 potentiation; potentiation, % at 10 µM; 0.036% of 360,000 active; AID 504651, 2011; in the data active = potentiation above about 30%; note: 0% is about no effect
D1 agonist – Allosteric Agonists of the Human D1 Dopamine Receptor: qHTS. D(1A) dopamine receptor (Homo sapiens), P21728. HEK293 T-REx D1 cells, calcium flux, agonist mode. activation, % at 2 µM. 1% of 360,000 active. AID 504660, 2011; note: 0% is about no effect
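Inducible HEK293 T-REx D1 cells, force-coupled to calcium signalling, were plated at 4000 cells/well with tetracycline and held overnight at 30 C. After no-wash calcium dye loading, compound-evoked calcium rise over 180 s flagged agonists.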
* = called active by the depositor; . = no result given. Cut-off read from the data, not from the text of the source, unless noted: active = activation above about 30%; inactive = the rest.

SMILES	TRHR PAM	D1 antagonist	TRHR agonist	D1 potentiator	D1 agonist
Cc1ccc(C(=O)NCCc2nnc3c(C(F)(F)F)cc(Cl)cn23)o1	-22	-33*	0	-9	0
N#CC(C#N)=C1C=CC=CN1/C(=C\c1ccco1)C(=O)c1ccc(Br)cc1	3	-48*	0	-11	5
Fc1ccc(-c2nc3cnccn3c2NC2CCCC2)cc1	-3	-36*	0	-2	1
Cc1ccc(C)c(NC(=S)NC2CC3CCC(C2)N3Cc2ccco2)c1 (stereo unspecified)	6	-5	-1	-2	21
COc1ccc(OC)c(CN(CCN2CCOCC2)C(=O)Nc2cccc(Cl)c2)c1	-1	-31*	1	0	2
COc1cc(-n2c(=O)c3ccccc3n(Cc3cccc(Cl)c3)c2=O)cc(OC)c1OC	13	-3	-1	-1	4
COc1ccc(/C=C2\SC(=O)NC2=S)cc1OC	6	2	12	5	32*
CCC(=O)c1ccc(OCC(O)CNCc2ccc(F)cc2)cc1 (stereo unspecified)	2	-5	1	-1	10
COc1ccccc1N1CCN(C(=O)c2cc3cc(Br)ccc3oc2=O)CC1	-8	20	-1	-4	2
O=C(CC1N=C2c3ccccc3N=C(SCc3ccc(F)cc3)N2C1=O)NC1CCCCC1 (stereo unspecified)	-4	2	-1	-3	6
COc1cc(OC)c(N(C)C(=O)CSc2c3c(nc4ccc(Cl)cc24)CCCC3)cc1Cl	7	8	-1	9	8
Cc1cc(OCC(=O)OCC(=O)c2ccc[nH]2)ccc1Cl	-7	-34*	0	-3	10
COc1ccc(O)c(CN2CCCC(C(=O)Nc3cccc(-n4cccn4)c3)C2)c1 (stereo unspecified)	2	-68*	0	-7	4
Cc1ccc(CCNC(=O)c2nn(C)c3c2CSc2ccccc2-3)cc1	-1	5	0	0	1
CN1CCN(C2(CNC(=O)c3ccc([N+](=O)[O-])cc3)CCCCC2)CC1	6	-21	-2	-2	16
Cn1cc(S(=O)(=O)c2ccc(Cl)cc2)c(=O)c2cc(F)c(N3CCCCCC3)cc21	35*	7	1	1	0
CCOc1cc(CNC(=O)c2ccc3c(c2)N(C)C(=O)C2CCCCN32)ccc1OC (stereo unspecified)	3	-11	0	1	0
CCOc1ccccc1CN1CCc2nc(N3CCN(C)CC3)ncc2C1	-3	-18	0	0	13
Cc1cc(C)c2nc(SC(C)C(=O)NCC(=O)Nc3ccc(F)c(F)c3F)cc(C)c2c1 (stereo unspecified)	-5	-7	-2	27	3
COc1cc(OC)cc(C(=O)Nc2ccc3c(c2)N(C2CCCC2)C(=O)c2ccccc2S3)c1	-4	-3	0	-2	7
Nc1c(C(=O)NCc2ccccc2)nnn1Cc1ccccc1	34*	4	1	.	9
CC(=O)Nc1cccc(NC(=O)COc2ccccc2C)c1	6	-39*	0	-7	7
Cc1cc(C)c(S(=O)(=O)NCCc2csc3nc(-c4ccc(Cl)cc4)nn23)c(C)c1	0	.	1	-3	7
O=C1C(Cl)=C(N2CCCCCC2)C(=O)N1c1ccc(Cl)cc1	8	6	1	6	3
Cc1cc2c(cc1C)NC(CC(=O)Nc1cccc(Cl)c1)C(=O)N2 (stereo unspecified)	43*	-18	2	1	6
COc1ccc(CCN2C(=O)c3[nH]nc(-c4ccccc4O)c3C2c2ccccc2)cc1 (stereo unspecified)	6	15	0	1	-2
CCC(=O)Nc1cccc(NC(=S)NC(=O)c2cccc(C)c2)c1	-1	-38*	-3	1	9
CC(C)(C)C(=O)Nc1nnc(SCC(=O)NCc2ccco2)s1	0	-26	0	-6	2
CCn1cc(CN2CCCC(CO)(Cc3ccc(F)cc3)C2)c2ccccc21 (stereo unspecified)	4	-17	1	-3	31*
CCOC(=O)c1c(C)[nH]c(C)c1S(=O)(=O)NCC(=O)NCc1ccc(C)cc1	-1	-2	0	-1	4
